In PubChem BioAssay (EPA / NIEHS):
Activity calls are given as the source filed them. How the source made its calls: active means hit-call score of the fitted dose curve at least 0.9, where 1 is the maximum; inactive means score below 0.9.

Assays:
[1] = ATG_CRE_CIS: Attagene CIS-FACTORIAL HepG2 Assay for human cAMP Responsive Element (CRE) binding protein 3 (AID 2282926); conditions: HepG2 CRE cis-reporter, Attagene multiplexed mRNA; actives raise or lower the signal
In short: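 Induced reporter mRNA from a CRE cis element, measured in HepG2 among many multiplexed units at 24 h. Detection used RT-PCR plus capillary electrophoresis of fluorescent fragments; DMSO served as negative control.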

[2] = target: CCAAT/enhancer-binding protein beta (Homo sapiens) (UniProt P17676); assay: ATG_C_EBP_CIS: Attagene CIS-FACTORIAL HepG2 Assay for human CCAAT/Enhancer Binding Protein (C/EBP) beta (AID 2282927); conditions: HepG2 Attagene cis-factorial transcription factor reporter; actives raise or lower the signal
Sequence of CCAAT/enhancer-binding protein beta (Homo sapiens) (P17676 whole entry, looked up, the tested form may be a part): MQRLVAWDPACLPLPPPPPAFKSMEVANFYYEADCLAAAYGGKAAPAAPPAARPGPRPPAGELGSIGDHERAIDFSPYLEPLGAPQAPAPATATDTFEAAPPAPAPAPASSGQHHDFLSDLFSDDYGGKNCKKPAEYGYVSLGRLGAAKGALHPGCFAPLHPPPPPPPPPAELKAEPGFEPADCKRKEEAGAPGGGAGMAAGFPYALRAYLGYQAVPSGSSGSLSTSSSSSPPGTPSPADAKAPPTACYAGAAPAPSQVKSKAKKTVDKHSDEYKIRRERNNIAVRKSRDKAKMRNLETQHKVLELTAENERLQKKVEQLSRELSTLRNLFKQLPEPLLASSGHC
In short: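 Endogenous C/EBPb-driven reporter transcripts measured in transfected human HepG2 cells at 24 h via RT-PCR and capillary electrophoresis of labelled fragments. Activity fitted in both directions relative to DMSO baseline.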

[3] = ATG_CMV_CIS: Attagene CIS-FACTORIAL HepG2 Assay for human CMV (Internal Marker) (AID 2282928); conditions: HepG2 CMV promoter reporter, transcription factor profiling; actives raise or lower the signal;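 further: endpoint acts as a background internal control marker rather than a target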
In short: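 Readout: fluorescent reporter cDNA fragments separated by capillary electrophoresis after RT-PCR and HpaI cut. Cells: HepG2 carrying transfected cis-promoter reporter constructs, dosed 24 h. Endpoint serves as background internal-marker control, fit bidirectionally versus DMSO.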

[4] = ATG_DR4_LXR_CIS: Attagene CIS-FACTORIAL HepG2 Assay for human Liver X Receptor (LXR), DR4 submotif (AID 2282929); conditions: HepG2 Attagene DR4 cis-reporter, mRNA transcription; actives raise or lower the signal
In short: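 DR4 cis-reporter in HepG2, 24 h exposure. Detection: RT-PCR, 6-FAM labelling, CE fragment analysis. Endpoint fitted bidirectionally, DMSO = baseline.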

[5] = target: Aryl hydrocarbon receptor (Homo sapiens) (UniProt P35869); assay: ATG_Ahr_CIS: Attagene CIS-FACTORIAL HepG2 Assay for human Aryl Hydrocarbon Receptor (Ahr) (AID 2282930); conditions: HepG2 AhR cis-factorial reporter transcription; actives raise or lower the signal
Sequence of Aryl hydrocarbon receptor (Homo sapiens) (P35869 whole entry, looked up): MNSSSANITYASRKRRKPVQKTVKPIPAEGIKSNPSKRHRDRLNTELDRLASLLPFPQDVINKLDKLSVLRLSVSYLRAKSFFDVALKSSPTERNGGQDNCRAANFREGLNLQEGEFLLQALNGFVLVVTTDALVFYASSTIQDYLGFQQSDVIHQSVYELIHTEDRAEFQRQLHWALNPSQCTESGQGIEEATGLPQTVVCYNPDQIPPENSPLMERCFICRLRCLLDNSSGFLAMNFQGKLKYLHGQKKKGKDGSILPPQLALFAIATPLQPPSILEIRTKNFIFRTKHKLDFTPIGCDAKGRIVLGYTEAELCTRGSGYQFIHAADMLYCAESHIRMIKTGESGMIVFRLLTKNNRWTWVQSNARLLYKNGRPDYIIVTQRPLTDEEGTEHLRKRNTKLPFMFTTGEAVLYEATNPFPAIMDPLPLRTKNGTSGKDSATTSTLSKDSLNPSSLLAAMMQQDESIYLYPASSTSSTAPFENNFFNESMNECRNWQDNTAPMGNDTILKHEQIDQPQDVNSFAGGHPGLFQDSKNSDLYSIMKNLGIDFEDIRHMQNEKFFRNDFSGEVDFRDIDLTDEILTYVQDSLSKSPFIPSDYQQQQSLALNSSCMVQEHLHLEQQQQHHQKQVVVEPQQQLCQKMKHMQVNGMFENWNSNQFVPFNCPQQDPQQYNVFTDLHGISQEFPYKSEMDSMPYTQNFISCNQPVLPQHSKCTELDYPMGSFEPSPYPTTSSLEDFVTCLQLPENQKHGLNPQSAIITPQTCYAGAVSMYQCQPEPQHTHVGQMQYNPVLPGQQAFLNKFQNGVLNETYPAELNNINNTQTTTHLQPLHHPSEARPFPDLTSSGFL
In short: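 Reporter mRNA levels, quantified by RT-PCR and fluorescent capillary electrophoresis, reflect endogenous AhR transcriptional activity in HepG2 cells carrying transfected cis-promoter reporter constructs. Readout at 24 h post-dose; gain or loss fitted against DMSO baseline.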

[6] = ATG_AP_1_CIS: Attagene CIS-FACTORIAL HepG2 Assay for human Activator Protein 1 (AP-1) (AID 2282931); conditions: HepG2 Attagene cis-factorial AP-1 reporter mRNA; actives raise or lower the signal
In short: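 Cis-regulated reporter units transiently expressed in HepG2 report endogenous transcription-factor activity. Signal: reporter mRNA at 24 h, via RT-PCR and fluorescent capillary electrophoresis. Endpoint derived by bidirectional fitting, DMSO as negative control.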

[7] = ATG_BRE_CIS: Attagene CIS-FACTORIAL HepG2 Assay for human Bone Morphogenetic Protein (BMP) Response Element (BRE) (AID 2282933); conditions: HepG2 BMP response element reporter, Attagene transcription factor profiling; actives raise or lower the signal
In short: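 Read-out: reporter mRNA induction quantified by RT-PCR and capillary electrophoresis after 24 h chemical exposure of transfected HepG2 cells. Endogenous factor activity on the BMP response element; gain or loss fitted against DMSO baseline.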

[8] = target: Retinoic acid receptor alpha (Homo sapiens) (UniProt P10276); assay: ATG_DR5_RAR_CIS: Attagene CIS-FACTORIAL HepG2 Assay for human Retinoic Acid Receptor Alpha (RARE), DR5 submotif (AID 2282934); conditions: HepG2 Attagene cis-factorial RARE DR5 reporter, mRNA; actives raise or lower the signal
Sequence of Retinoic acid receptor alpha (Homo sapiens) (P10276 whole entry, looked up): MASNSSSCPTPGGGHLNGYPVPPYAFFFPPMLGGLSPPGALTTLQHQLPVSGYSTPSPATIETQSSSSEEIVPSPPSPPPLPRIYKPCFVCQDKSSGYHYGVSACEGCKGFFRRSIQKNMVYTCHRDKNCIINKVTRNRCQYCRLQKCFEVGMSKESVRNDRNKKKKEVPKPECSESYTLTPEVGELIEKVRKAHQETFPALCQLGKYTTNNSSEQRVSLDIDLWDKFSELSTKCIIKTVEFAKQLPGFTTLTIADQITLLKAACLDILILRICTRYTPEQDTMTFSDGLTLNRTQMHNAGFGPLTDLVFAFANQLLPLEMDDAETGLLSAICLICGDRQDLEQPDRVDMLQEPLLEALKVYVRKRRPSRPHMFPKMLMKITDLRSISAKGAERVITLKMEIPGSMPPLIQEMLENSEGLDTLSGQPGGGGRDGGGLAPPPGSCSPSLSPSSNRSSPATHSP
In short: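 Reporter transcripts from a DR5-regulated unit, measured via RT-PCR plus capillary electrophoresis, reflect endogenous RAR activity in transiently transfected human HepG2 liver cells. Exposure lasted 24 h; gain or loss of signal scored against DMSO.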

[9] = target: Transcription factor E2F1 (Homo sapiens) (UniProt Q01094); assay: ATG_E2F_CIS: Attagene CIS-FACTORIAL HepG2 Assay for human E2F Transcription Factor 1 (AID 2282935); conditions: HepG2 Attagene cis-reporter, E2F reporter RNA transcripts; actives raise or lower the signal
Sequence of Transcription factor E2F1 (Homo sapiens) (Q01094 whole entry, looked up): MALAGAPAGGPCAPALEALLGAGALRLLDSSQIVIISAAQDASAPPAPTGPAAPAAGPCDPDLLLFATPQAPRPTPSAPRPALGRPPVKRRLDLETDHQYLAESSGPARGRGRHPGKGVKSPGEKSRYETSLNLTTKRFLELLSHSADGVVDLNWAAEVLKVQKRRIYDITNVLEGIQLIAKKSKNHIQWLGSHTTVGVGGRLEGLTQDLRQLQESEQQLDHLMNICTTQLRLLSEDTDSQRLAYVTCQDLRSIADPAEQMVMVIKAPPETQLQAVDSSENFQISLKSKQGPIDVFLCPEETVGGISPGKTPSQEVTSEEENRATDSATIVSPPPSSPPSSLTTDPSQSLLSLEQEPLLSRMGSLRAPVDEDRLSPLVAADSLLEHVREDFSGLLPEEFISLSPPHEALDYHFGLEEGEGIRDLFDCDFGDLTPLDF
In short: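 Gain or loss of reporter transcript, fitted against DMSO, reflects E2F1-driven transcription. Transiently transfected HepG2 dosed 24 h before RNA isolation. Quantified by fluorescent RT-PCR products separated by capillary electrophoresis.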

[10] = ATG_E_Box_CIS: Attagene CIS-FACTORIAL HepG2 Assay for human Enhancer Box (E-box) (AID 2282936); conditions: HepG2 E-box cis-reporter transcription, actives raise or lower the signal
In short: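 E-box-driven reporter transcripts measured in transiently transfected HepG2 after 24 h exposure: RNA reverse-transcribed, PCR-amplified, fluorescently labelled, digested and resolved by capillary electrophoresis. Gain or loss relative to DMSO.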

[11] = ATG_M_61_CIS: Attagene CIS-FACTORIAL HepG2 Assay for M61 Transcription Factor (Internal Marker) (AID 2282937); conditions: HepG2 Attagene CIS-FACTORIAL M61 internal marker reporter; actives raise or lower the signal
In short: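 Background-control endpoint: HepG2 cells with cis-regulated reporter constructs, 24 h exposure, reporter mRNA detected via fluorescent primer extension and capillary electrophoresis; values from bidirectional fitting with DMSO baseline.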

[12] = ATG_EGR_CIS: Attagene CIS-FACTORIAL HepG2 Assay for human Early Growth Response 1 (EGR1) (AID 2282938); conditions: HepG2 Attagene CIS-FACTORIAL EGR reporter mRNA; actives raise or lower the signal
In short: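 Endpoint derived by bidirectional fitting versus DMSO vehicle. Method: cis-promoter reporter units transfected into HepG2, 24 h dosing, RNA isolation, RT-PCR with 6-FAM primer extension and HpaI digestion, then capillary electrophoresis fluorescence detection.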

[13] = ATG_M_19_CIS: Attagene CIS-FACTORIAL HepG2 Assay for M19 Transcription Factor (Internal Marker) (AID 2282939); conditions: HepG2 Attagene CIS-FACTORIAL M19 internal marker reporter; actives raise or lower the signal
In short: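 Readout: fluorescent reporter-transcript fragments by capillary electrophoresis after RT-PCR. Human HepG2 liver cells carried transfected MRTU constructs reporting endogenous transcription-factor activity; exposure 24 h. Gain or loss of signal fitted relative to DMSO.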

[14] = ATG_Ets_CIS: Attagene CIS-FACTORIAL HepG2 Assay for human Erythroblast Transformation Specific (ETS) (AID 2282941); conditions: HepG2 ETS cis-reporter transcription, actives raise or lower the signal
In short: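 RT-PCR/capillary electrophoresis fluorescence read-out of reporter mRNA; HepG2 transient multi-reporter transfection; 24 h compound exposure; gain or loss of signal fitted bidirectionally relative to DMSO.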

[15] = target: Hepatocyte nuclear factor 3-beta (Homo sapiens) (UniProt Q9Y261); assay: ATG_FoxA2_CIS: Attagene CIS-FACTORIAL HepG2 Assay for human Forkhead box A2 (FOXA2) (AID 2282942); conditions: HepG2 cis-reporter transcription factor activity, 24 h; actives raise or lower the signal
Sequence of Hepatocyte nuclear factor 3-beta (Homo sapiens) (Q9Y261 whole entry, looked up): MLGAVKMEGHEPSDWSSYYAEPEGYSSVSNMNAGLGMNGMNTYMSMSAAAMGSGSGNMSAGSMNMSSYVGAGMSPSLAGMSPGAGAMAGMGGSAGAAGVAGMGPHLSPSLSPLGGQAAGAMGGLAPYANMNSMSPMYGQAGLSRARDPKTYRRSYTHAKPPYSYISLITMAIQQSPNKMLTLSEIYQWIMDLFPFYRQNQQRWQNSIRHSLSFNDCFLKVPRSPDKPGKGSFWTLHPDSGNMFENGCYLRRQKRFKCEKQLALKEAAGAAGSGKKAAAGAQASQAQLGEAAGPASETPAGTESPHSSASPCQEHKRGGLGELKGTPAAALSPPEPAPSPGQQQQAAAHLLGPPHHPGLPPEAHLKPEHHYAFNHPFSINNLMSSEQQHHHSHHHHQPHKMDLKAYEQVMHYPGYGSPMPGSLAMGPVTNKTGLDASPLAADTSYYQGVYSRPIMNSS
In short: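 Measured: reporter mRNA induction or loss in HepG2 transiently carrying multiple cis-regulated reporter units, 24 h after dosing. Quantified by RT-PCR plus capillary electrophoresis, normalised to DMSO.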

[16] = ATG_FoxO_CIS: Attagene CIS-FACTORIAL HepG2 Assay for human Forkhead box O (FoxO) (AID 2282943); conditions: HepG2 Attagene cis-reporter, FoxO element, mRNA; actives raise or lower the signal
In short: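 Endogenous transcription factor activity read from multiplexed cis-promoter reporter transcripts in transiently transfected HepG2, 24 h after dosing. Reporter RNA measured via RT-PCR plus capillary electrophoresis of FAM-labeled products; gain or loss relative to DMSO.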

[17] = ATG_GATA_CIS: Attagene CIS-FACTORIAL HepG2 Assay for human GATA Binding Protein (AID 2282944); conditions: HepG2 GATA cis-element reporter, Attagene multiplex mRNA; actives raise or lower the signal
In short: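 Read-out: fluorescent reporter mRNA fragments resolved by capillary electrophoresis after RT-PCR. Human liver HepG2 cells carried transiently transfected cis-regulated reporter constructs; chemicals incubated 24 h; gain or loss of signal fitted relative to DMSO.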

[18] = ATG_AP_2_CIS: Attagene CIS-FACTORIAL HepG2 Assay for human Activator Protein 2 (AP-2) (AID 2282932); conditions: HepG2 AP-2 cis-reporter, Attagene transcription factor profiling; actives raise or lower the signal
In short: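 Endogenous transcription factor activity is reported through transfected multiplex reporter constructs in HepG2, after 24 h of compound exposure. Transcripts were quantified by RT-PCR and capillary electrophoresis of fluorescent fragments. Bidirectional fit against DMSO.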

[19] = ATG_ERE_CIS: Attagene CIS-FACTORIAL HepG2 Assay for Estrogen Response Element (ERE) (AID 2282940); conditions: HepG2 ERE cis-reporter, Attagene RNA transcript; actives raise or lower the signal
In short: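 Readout: reporter mRNA induction by RT-PCR, FAM-labelled primer extension, HpaI digestion and capillary electrophoresis, 24 h after dosing transfected HepG2 cells. Endogenous transcription factors act on cis-element-regulated reporters. Gain or loss fitted against DMSO.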

[20] = ATG_GLI_CIS: Attagene CIS-FACTORIAL HepG2 Assay for human Zinc Finger Protein GLI1 (AID 2282945); conditions: HepG2, Attagene cis-factorial reporter mRNA, GLI element; actives raise or lower the signal
In short: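 Bidirectional curve fits relative to DMSO, using reporter mRNA levels from RT-PCR plus capillary electrophoresis. Cells were HepG2 transiently carrying cis-regulated reporter constructs, harvested 24 h after dosing.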

Measured: AC50

C=C(C)C(=O)OCC(CC)(COC(=O)C(=C)C)COC(=O)C(=C)C
inactive: [1] | [2] | [3] | [4] | [5] | [6] | [7] | [8] | [9] | [10] | [11] | [12] | [13] | [14] | [15] | [16] | [17]

CCN(CCN)c1cccc(C)c1
inactive: [1] | [2] | [3] | [4] | [18] | [7] | [8] | [9] | [10] | [11] | [12] | [13] | [19] | [14] | [15] | [16] | [17] | [20]
active: [5] 50 µM

CC[N+](C)(CC)CC
inactive: [1] | [2] | [3] | [4] | [5] | [6] | [7] | [8] | [9] | [10] | [11] | [12] | [13] | [14] | [15] | [16] | [17] | [20]

Cc1ccc(C)o1
inactive: [1] | [2] | [3] | [4] | [5] | [6] | [7] | [8] | [9] | [10] | [11] | [12] | [13] | [14] | [15] | [16] | [17] | [20]

C=C(C)C1CC=C(C)C(=O)C1 (stereo not drawn)
inactive: [1] | [2] | [3] | [4] | [5] | [6] | [18] | [7] | [10] | [11] | [12] | [13] | [14] | [15] | [16] | [17] | [20]

CCCCCCCCCC(C)C=O (stereo not drawn)
inactive: [1] | [2] | [3] | [4] | [5] | [18] | [7] | [8] | [9] | [10] | [11] | [12] | [13] | [14] | [15] | [16] | [17] | [20]

C=C(C#N)C(=O)OCC
active: [2] 154 µM | [4] 158 µM
inactive: [1] | [3] | [5] | [18] | [7] | [8] | [9] | [10] | [11] | [12] | [13] | [14] | [15] | [16] | [17] | [20]

c1ccc(Oc2ccccc2)cc1
inactive: [1] | [2] | [3] | [4] | [5] | [6] | [7] | [8] | [9] | [10] | [11] | [12] | [13] | [14] | [15] | [16] | [17] | [20]
